Results on 59 compounds are retold here after PubChem BioAssay AID841 (Emory University Molecular Libraries Screening Center, 2007).

In all, about 140,000 compounds went through this assay and about 2,100 (1.5%) were called active. The entries come from a sample that favours actives as a whole. Unmarked numbers belong to inactive results. Rule as the data show it: active = protection mostly above about 24% (no sharp cut-off); inactive = mostly below about 26%.

The nature of the test: blockers of measles virus-induced cell death – single point, MLSMR library, absorbance, measles RdRp inhibitor project, primary screen (AID 841). The note with it: Measles virus-infected cells, CPE protection, at 4 µM, active compounds read high.
As to `COC(=O)c1ccc(C(=O)OC)c(NC(=S)N2CCCCC2)c1`, the protection (pct of control) was 5.41%.

Regarding `Cc1ccc(NC(=O)c2sc3nc(N)c(C#N)cc3c2N)cc1`, the protection (pct of control) was 74.1% (active).

As for `C/C(Cc1ccccc1)=N\NC(=O)CNC(=O)c1cccc(Br)c1`, the protection (pct of control) is 4.73%.

`Cc1ccc(-c2csc(SCC(=O)Nc3cc(C)on3)n2)cc1`: the protection (pct of control) is 7.27%.

Regarding `CN(CCCC(=O)Nc1nccs1)S(=O)(=O)c1ccc(Cl)cc1`, the protection (pct of control) is 15.3%.

For `Cc1ccc(S(=O)(=O)Nc2nc(C)cc(N/N=C/c3ccc(O)cc3)n2)cc1`, the protection (pct of control) is 10.3%.

As to `Cn1cnc(C(F)(F)F)c1-c1ccc([N+](=O)[O-])cc1`, the protection (pct of control) is 14.3%.

Turning to `CCCc1cc(=O)[nH]c(SCc2cc(=O)oc3c(C)c(C)ccc23)n1`, the protection (pct of control) was 29.1%.

As to `CC(=O)c1sc2nc(SCC(=O)N3CCCCC3)[nH]c(=O)c2c1C`, the protection (pct of control) is 61.4% (active).

On to `Cc1ccc(S(=O)(=O)NCC(=O)N(CC(=O)NC2CCCCC2)Cc2ccco2)cc1`, for which the protection (pct of control) is 39.7%.

For `Cc1ccc(C(=O)NCC2CCCO2)o1` (centres undefined), the protection (pct of control) is 45.6% (active).

Regarding `c1n[nH]c(NCc2ccc3c(c2)OCO3)n1`, the protection (pct of control) is 47.6% (active).

For `CCOC(=O)N1CCN(C(=O)Cc2ccc(-n3c(=S)[nH]c4ccccc4c3=O)cc2)CC1`, the protection (pct of control) was 49% (active).

For the compound `Cc1ccc(S(=O)(=O)N(NC2=NS(=O)(=O)c3ccccc32)C(=O)c2ccccc2)cc1`, the protection (pct of control) is 7.51%.

With `C/C(=N/NC(=O)c1ccc(Br)o1)c1ccc(C)o1`, the protection (pct of control) was 13%.

On to `Cc1cccc(Cn2c(SCCO)nc3c2c(=O)n(C)c(=O)n3C)c1`, for which the protection (pct of control) is 38.3% (active).

With `O=C(Nc1ccccc1)N1CCN(Cc2ccccc2)CC1`, the protection (pct of control) was 65.6% (active).

For `COc1ccc(NC(=O)CN(Cc2ccccc2)S(C)(=O)=O)cc1OC`, the protection (pct of control) is 34.5%.

In the case of `Cc1nc2ccccc2c2oc(C(=O)NCC3CCCO3)cc12` (centres undefined), the protection (pct of control) is 13.5%.

`Cc1noc(/C=C/c2ccco2)c1S(=O)(=O)N1CCC(C(=O)Nc2ccc(Cl)cn2)CC1`: the protection (pct of control) is 7.95%.

As to `CC(C)(C)C(=O)c1cnc(Nc2ccccc2)s1`, the protection (pct of control) was 2.07%.

On to `Cc1cc(OC(=O)c2c(Cl)cccc2Cl)nc(C)n1`, for which the protection (pct of control) was 8.28%.

In the case of `Cc1ccccc1C(CC(=O)c1cccs1)C(C#N)C#N` (centres undefined), the protection (pct of control) is 1.36%.

`O=C(CN1CCc2ccccc21)NC(c1ccccc1)c1ccccc1`: the protection (pct of control) is 11.6%.

In the case of `COc1cc(/C=C/C(=O)N2c3ccccc3Sc3ccc(C(F)(F)F)cc32)cc(OC)c1OC`, the protection (pct of control) is 2.04%.

For `C/C(=N\NC(=O)Cc1ccc(F)cc1)c1ccc(F)cc1`, the protection (pct of control) is 16.1%.

`COc1ccc(Br)cc1CN(C)CC(=O)Nc1cc([N+](=O)[O-])ccc1OC`: the protection (pct of control) was 4.74%.

Consider `CCN=C1S/C(=C\c2cc(Br)ccc2OCC(=O)OCC)C(=O)N1CC`, for which the protection (pct of control) was 4.59%.

Take `CCNC(=S)N1CCN(c2ncccn2)CC1`: the protection (pct of control) is 20.9% (active).

On to `Cc1nnc(NC(=O)/C=C/c2ccco2)s1`, for which the protection (pct of control) was 22.5%.

On to `O=C(Cn1nc(Cc2cccnc2)c2ccccc2c1=O)NCC1CCCO1` (centres undefined), for which the protection (pct of control) was 2.54%.

As to `COc1cc(C2C(N3C(=O)c4ccccc4C3=O)C(=O)N2c2ccc(C)c(C)c2)cc(OC)c1OC` (centres undefined), the protection (pct of control) is 9.11%.

Take `CCCc1cc(-c2n[nH]c(=S)n2Cc2ccccc2)cs1`: the protection (pct of control) is 18%.

For the compound `O=C(CSc1nnc(-c2ccncc2)o1)NCc1ccc(Cl)cc1`, the protection (pct of control) is 5.59%.

For `CCn1cc(CNC(=O)c2cc([N+](=O)[O-])c(C)c([N+](=O)[O-])c2)cn1`, the protection (pct of control) is 3.52%.

`Cc1ccc2nsnc2c1NC(=O)c1ccccc1[N+](=O)[O-]`: the protection (pct of control) was 5.19%.

Consider `NC1=NC(=O)C(Cc2cccc(Cl)c2Cl)S1` (centres undefined), for which the protection (pct of control) was 22.3%.

As to `O=C(COC(=O)c1ccccc1)Nc1ccccc1Sc1ccccc1`, the protection (pct of control) is 6.19%.

Consider `FC(F)(F)c1nnc2ccc(N3CCN(c4ccccc4)CC3)nn12`, for which the protection (pct of control) was 1.66%.

Consider `COc1ccc(S(=O)(=O)N2CCCC2)c(C)c1C`, for which the protection (pct of control) is 7.99%.

Consider `O=C(CCSCCc1ccccn1)Nc1nccs1`, for which the protection (pct of control) is 45.9% (active).

Turning to `COc1ccc(OC)c(C2C3=C(N=c4s/c(=C\c5cccc(O)c5)c(=O)n42)c2ccccc2CC3)c1` (centres undefined), the protection (pct of control) is 10.7%.

In the case of `N#Cc1c(-c2ccc(F)cc2)cc(C2CC2)nc1SCC(=O)c1cccs1`, the protection (pct of control) is 17.3%.

Turning to `CC(C)(C)NC(=O)CN(Cc1cccs1)C(=O)CNS(=O)(=O)c1ccccc1`, the protection (pct of control) is 4.11%.

In the case of `Cn1c2c(c(=O)n(C)c1=O)C1c3ccccc3OCC1C(C)(C)O2` (centres undefined), the protection (pct of control) was 12.9%.

For `O=C(CN1CCCCCC1)N1c2ccccc2Sc2ccc(C(F)(F)F)cc21`, the protection (pct of control) was 27.8% (active).

As for `COC(=O)c1sc(NC(=O)c2csc3c2CCCC3)nc1C`, the protection (pct of control) is 49.9% (active).

For `CC1CCCN(S(=O)(=O)c2ccc(N(C(=O)c3cnccn3)C(C(=O)NC3CCCCC3)c3cccs3)cc2)C1` (centres undefined), the protection (pct of control) was 5.77%.

`OC(CN=c1sc2ccccc2n1CC(O)COc1ccccc1)COc1ccccc1` (centres undefined): the protection (pct of control) is 44.8% (active).

`CS(=O)(=O)c1ccc2nc(NC(=O)C3C4C=CC(C4)C3C(=O)O)sc2c1` (centres undefined): the protection (pct of control) is 18.3%.

Regarding `CCC(=O)Nc1c(S(=O)(=O)c2ccccc2)c2nc3ccccc3nc2n1Cc1ccccc1`, the protection (pct of control) is 8.35%.

For the compound `COc1ccc(-c2csc(NC(=O)CCCc3cccs3)n2)cc1`, the protection (pct of control) is 37.9%.

`Cc1cccc(-n2c(N)cc(=O)nc2SC(C)C(=O)NC2CCCCC2)c1` (centres undefined): the protection (pct of control) was 20.2%.

For `NC(=O)CCC(NS(=O)(=O)c1ccc(Cl)cc1)C(=O)NCc1ccccc1Cl` (centres undefined), the protection (pct of control) was 5.12%.

Take `C=CCc1ccccc1OCC(=O)N/N=C/c1ccccc1OCC`: the protection (pct of control) is 1.64%.

For `CCOC(=O)c1c(-c2cccc(C)c2)csc1NC(=O)c1c(-c2ccccc2)noc1C`, the protection (pct of control) is 54.7% (active).

On to `N#CC1(NC(=O)COc2ccc3oc4ccccc4c3c2)CCCCC1`, for which the protection (pct of control) is 21.4%.

Turning to `CC(=O)Nc1cccc(NC(=O)c2c(-c3ccccc3)noc2C)c1`, the protection (pct of control) was 14.1%.

In the case of `COc1cc(/C=C2/C(=O)ON=C2C)ccc1OCc1ccccc1F`, the protection (pct of control) is 6.29%.
